Results taken from PubChem BioAssay (Tox21).
Values joined by “and” are separate entries in the source; they are usually repeats but may differ in a detail not shown here. Equal values may be shown once. Records with an inconclusive call do not appear. Some compounds were tested as several samples or in several runs, with calls that do not always agree. Active and inactive are the calls of the source. Unless noted, the call rests on the fitted dose curve; in most records, active means well fitted curve in the direction sought with a large enough effect in the repeat runs; inconclusive means weak or mixed curves; inactive means no such curve, though single readings can be large; an effect the other way counts as inactive or inconclusive.

What was measured:
[1] = molecular target: Retinoic acid receptor RXR-alpha (Homo sapiens) (UniProt P19793); assay: qHTS assay to identify small molecule agonists of the RXR signaling pathway (AID 1159527; calls by dose curve; further: nearly all actives have a fitted effect of over 35% in size; further: potency means the concentration at half of the fitted maximal effect)
Chain of Retinoic acid receptor RXR-alpha (Homo sapiens) (P19793 whole entry, looked up): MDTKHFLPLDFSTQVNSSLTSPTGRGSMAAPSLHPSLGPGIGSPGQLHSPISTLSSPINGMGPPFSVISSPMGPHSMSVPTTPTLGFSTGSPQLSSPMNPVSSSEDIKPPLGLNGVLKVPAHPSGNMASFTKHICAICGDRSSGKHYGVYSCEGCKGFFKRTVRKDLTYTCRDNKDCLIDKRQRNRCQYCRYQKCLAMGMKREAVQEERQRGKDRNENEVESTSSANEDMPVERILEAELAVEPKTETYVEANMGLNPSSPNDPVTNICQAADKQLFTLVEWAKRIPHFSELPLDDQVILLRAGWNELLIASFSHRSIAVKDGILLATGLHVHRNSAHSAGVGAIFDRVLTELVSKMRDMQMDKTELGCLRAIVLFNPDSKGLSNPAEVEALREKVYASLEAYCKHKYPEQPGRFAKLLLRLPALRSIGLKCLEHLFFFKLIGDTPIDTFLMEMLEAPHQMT
How it was run: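 Fluorescence ratio readout (460 vs 530 nm) from GeneBLAzer RXR-alpha HEK 293T cells after 16 hr compound treatment; cells seeded 5 hr beforehand in low-serum, charcoal-stripped medium.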

[2] = qHTS assay to identify small molecule agonists of the RXR signaling pathway - cell viability counter screen (AID 1159529);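 further: HEK 293T cells carrying an RXR-alpha UAS beta-lactamase reporter; series mostly up to about 77 µM; nearly all actives have a fitted effect of over 50% in size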
How it was run: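 Viability read-out for the RXR-alpha agonist qHTS: luminescent CellTiter-Glo signal after 30 min at RT. HEK 293T bla reporter cells, 2% charcoal-stripped FBS, 16 hr compound incubation; tetraoctyl ammonium bromide as cytotoxic control.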

[3] = qHTS assay to identify small molecule antagonists of the retinoid acid receptor (RAR) signaling pathway - cell viability counter screen (AID 1159551); further: nearly all actives have a fitted effect of over 35% in size
How it was run: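 Retinol-stimulated (1 uM final) C3RL4 cells, compound 6 h, 37 C; readout CellTiter-Glo luminescence (ATP) after 30 min RT incubation.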

[4] = qHTS assay to identify small molecule antagonists of the estrogen related receptor (ERR) signaling pathway from Tox21 library - cell viability counter screen (AID 1224834); further: nearly all actives have a fitted effect of over 30% in size; further: potency means the concentration at half of the fitted maximal effect
How it was run: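 After 17.5 h of compound exposure at 37 C, ERR cells are incubated with CellTiter-Fluor for 30 min and fluorescence intensity serves as the viability measure.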

[5] = molecular target: Luciferin 4-monooxygenase (Photinus pyralis) (UniProt P08659); assay: qHTS assay to identify small molecule inhibitors of firefly luciferase (AID 1224835); further: nearly all actives have a fitted effect of over 25% in size; further: potency means the concentration at half of the fitted maximal effect
Chain of Luciferin 4-monooxygenase (Photinus pyralis) (P08659 whole entry, looked up): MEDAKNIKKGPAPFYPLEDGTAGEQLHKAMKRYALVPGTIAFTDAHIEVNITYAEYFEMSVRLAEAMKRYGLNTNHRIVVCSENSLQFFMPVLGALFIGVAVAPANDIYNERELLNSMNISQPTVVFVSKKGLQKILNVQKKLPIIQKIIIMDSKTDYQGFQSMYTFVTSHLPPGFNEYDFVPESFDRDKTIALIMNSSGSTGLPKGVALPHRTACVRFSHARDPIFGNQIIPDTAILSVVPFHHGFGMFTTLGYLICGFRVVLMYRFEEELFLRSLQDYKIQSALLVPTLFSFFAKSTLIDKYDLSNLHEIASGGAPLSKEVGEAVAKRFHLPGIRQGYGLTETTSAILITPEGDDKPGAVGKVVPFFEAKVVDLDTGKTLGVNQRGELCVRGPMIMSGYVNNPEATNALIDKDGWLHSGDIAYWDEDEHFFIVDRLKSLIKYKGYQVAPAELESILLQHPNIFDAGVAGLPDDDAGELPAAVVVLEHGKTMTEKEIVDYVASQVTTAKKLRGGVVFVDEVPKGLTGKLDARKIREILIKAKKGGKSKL
How it was run: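 Inhibition of purified Photinus luciferase is measured by luminescence. Substrate levels (D-luciferin, ATP) sit at their KM values. Each compound is tested in a concentration series.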

[6] = qHTS assay to identify small molecule agonists of the constitutive androstane receptor (CAR) signaling pathway - cell viability counter screen (AID 1224836); further: nearly all actives have a fitted effect of over 45% in size; further: potency means the concentration at half of the fitted maximal effect
How it was run: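 Multiplexed viability check: HepG2-CYP2B6-hCAR cells, 15-point compound dosing, 0.75 uM PK11195 final, 23 h at 37 C, CellTiter-Fluor fluorescence.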

[7] = qHTS assay to identify small molecule antagonists of the estrogen related receptor signaling pathway with the pleiotropic PPARgamma coactivator (PGC) from Tox21 10K library - cell viability counter screen (AID 1224840; active means well fitted cell-killing curve with a large enough effect in the repeat runs, not every such curve was filed as active; further: nearly all actives have a fitted effect of over 40% in size)
How it was run: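 Following seeding of 2,000 PGC/ERR cells/well and 6 hours' incubation, test compounds were delivered in DMSO. The plates then sat 17.5 hours at 37 C before a fluorogenic live-cell protease reagent (CellTiter-Fluor) was read after 30 min.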

[8] = molecular target: Thyrotropin receptor (Homo sapiens) (UniProt P16473); assay: qHTS assay to identify small molecule agonists of the thyroid stimulating hormone receptor (TSHR) signaling pathway (AID 1224843; calls by dose curve; further: nearly all actives have a fitted effect of over 45% in size)
Chain of Thyrotropin receptor (Homo sapiens) (P16473 whole entry, looked up): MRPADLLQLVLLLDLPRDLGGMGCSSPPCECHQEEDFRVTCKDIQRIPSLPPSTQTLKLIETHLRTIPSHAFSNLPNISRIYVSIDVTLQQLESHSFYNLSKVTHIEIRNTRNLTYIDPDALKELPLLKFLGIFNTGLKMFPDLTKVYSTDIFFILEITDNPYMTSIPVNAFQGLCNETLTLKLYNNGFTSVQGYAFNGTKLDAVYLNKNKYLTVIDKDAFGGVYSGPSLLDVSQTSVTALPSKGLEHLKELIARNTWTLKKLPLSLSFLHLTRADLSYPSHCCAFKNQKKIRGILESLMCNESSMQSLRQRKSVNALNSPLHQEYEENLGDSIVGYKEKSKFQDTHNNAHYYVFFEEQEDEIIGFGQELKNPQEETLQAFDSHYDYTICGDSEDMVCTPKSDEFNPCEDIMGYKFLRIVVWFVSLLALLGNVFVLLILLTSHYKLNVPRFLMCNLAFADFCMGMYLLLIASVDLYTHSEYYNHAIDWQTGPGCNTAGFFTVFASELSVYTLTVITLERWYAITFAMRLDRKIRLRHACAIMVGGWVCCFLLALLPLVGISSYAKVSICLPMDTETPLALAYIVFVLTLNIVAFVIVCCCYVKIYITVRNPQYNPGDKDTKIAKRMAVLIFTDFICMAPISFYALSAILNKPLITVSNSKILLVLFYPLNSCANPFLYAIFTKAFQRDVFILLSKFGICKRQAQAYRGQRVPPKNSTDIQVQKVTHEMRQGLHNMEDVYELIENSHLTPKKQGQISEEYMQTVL
How it was run: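 HEK293 cells stably bearing the thyrotropin receptor were plated at 800 cells/well and challenged with compound (30 min, RT). Accumulated cAMP was quantified via cAMP-d2 competing for cryptate-tagged antibody.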

[9] = qHTS assay to identify small molecule agonists of the hypoxia (HIF-1) signaling pathway - cell viability counter screen (AID 1224844; calls by dose curve; further: nearly all actives have a fitted effect of over 50% in size)
How it was run: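 Cells (HRE-bla ME-180, 2,000 per well) sat 5 hrs at 37C, got compound for 17 hrs, were read for CCF4-AM FRET, and were finally lysed with CellTiter-Glo for a 30 min room-temperature luminescence read.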

[10] = qHTS assay to identify small molecule agonists of H2AX (AID 1224845; active means well fitted activation curve with a large enough effect in the signal ratio in the repeat runs, not every such curve was filed as active; the % refers to the signal ratio; further: potency means the concentration at half of the fitted maximal effect)
How it was run: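 Phospho-H2AX Ser139 measured by HTRF (ex 320 nm; em 665 and 620 nm) after 24 hr antibody incubation. Compounds, 15 concentrations, 0.76% DMSO, were applied to CHO-K1 cells for 3hr at 37C before lysis.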

[11] = qHTS assay to identify small molecule agonists of the hypoxia (HIF-1) signaling pathway (AID 1224846; active means well fitted activation curve with a large enough effect in the signal ratio in the repeat runs, not every such curve was filed as active; the % refers to the signal ratio)
How it was run: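 A low-serum medium (0.5% dialyzed FBS) holding 2,000 HRE-bla ME-180 cells per well is preincubated for 5 hrs, dosed with compounds by pintool, and kept a further 17 hrs at 37C, 5% CO2 before CCF4-AM FRET detection of beta-lactamase.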

[12] = qHTS assay to identify small molecule agonists of H2AX - cell viability counter screen (AID 1224847; calls by dose curve;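 further: wild-type CHO-K1 cells; top concentration of the series differs between compounds; nearly all actives have a fitted effect of over 30% in size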)
How it was run: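 After overnight plating of 1000 CHO-K1 cells per well, a 15-concentration compound series was applied for 3 hr at 37C. Luminescence from CellTiter-Glo, read following 30 min at room temperature, reflected cell viability.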

[13] = qHTS assay to identify small molecule agonists of the retinoic acid receptor (RAR) signaling pathway (AID 1159553)
How it was run: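 Reporter readout comes from luciferase under RARE control in C3RL4 cells; compound exposure lasts 6 hr at 37 C in 5% CO2, and luminescence is recorded following a 30 min room-temperature incubation with reagent.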

[14] = qHTS assay to identify small molecule antagonists of the estrogen related receptor (ERR) signaling pathway - cell viability counter screen (AID 1224818); further: series mostly up to about 46 µM
How it was run: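 After a 6 h pre-incubation, ERR cells were dosed by pin tool with compounds, positive/negative controls or DMSO alone. Following 17.5 h at 37 C and 30 min with CellTiter-Fluor, fluorescence was recorded.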

[15] = qHTS assay to identify small molecule antagonists of the estrogen related receptor signaling pathway with the pleiotropic PPARgamma coactivator (PGC) cell viability counter screen (AID 1224822; further: series mostly up to about 46 µM)
How it was run: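 PGC/ERR cells were plated at 2,000 per well and allowed 6 h to settle before compound addition. Following 17.5 h at 37 C, CellTiter-Fluor reagent was added and fluorescence was read 30 min later.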

[16] = qHTS assay to identify small molecule antagonists of the retinoic acid receptor (RAR) signaling pathway (AID 1159552; further: nearly all actives have a fitted effect of over 50% in size; further: potency means the concentration at half of the fitted maximal effect)
How it was run: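 Using a RARE-driven luciferase construct in C3RL4 cells, retinol at 1 uM final provided the agonist stimulus while compounds were co-applied. After 6 hours at 37 C, luminescence was recorded to flag inhibitors of retinol signaling.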

[17] = qHTS assay to identify small molecule antagonists of the constitutive androstane receptor (CAR) signaling pathway - cell viability counter screen (AID 1224837); further: series mostly up to about 92 µM; nearly all actives have a fitted effect of over 45% in size
How it was run: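 Counter screen run in HepG2-CYP2B6-hCAR cells: 4 hr settle, compound titration (15 concentrations) with 50 nM CITCO, 23 hr at 37 C/5% CO2, CellTiter-Fluor fluorescence.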

[18] = molecular target: Nuclear receptor subfamily 1 group I member 3 (Homo sapiens) (UniProt Q14994); assay: qHTS assay to identify small molecule antagonists of the constitutive androstane receptor (CAR) signaling pathway (AID 1224838);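 further: HepG2 cells stably expressing hCAR with CYP2B6 luciferase reporter stimulated by CITCO; nearly all actives have a fitted effect of over 40% in size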
Chain of Nuclear receptor subfamily 1 group I member 3 (Homo sapiens) (Q14994 whole entry, looked up): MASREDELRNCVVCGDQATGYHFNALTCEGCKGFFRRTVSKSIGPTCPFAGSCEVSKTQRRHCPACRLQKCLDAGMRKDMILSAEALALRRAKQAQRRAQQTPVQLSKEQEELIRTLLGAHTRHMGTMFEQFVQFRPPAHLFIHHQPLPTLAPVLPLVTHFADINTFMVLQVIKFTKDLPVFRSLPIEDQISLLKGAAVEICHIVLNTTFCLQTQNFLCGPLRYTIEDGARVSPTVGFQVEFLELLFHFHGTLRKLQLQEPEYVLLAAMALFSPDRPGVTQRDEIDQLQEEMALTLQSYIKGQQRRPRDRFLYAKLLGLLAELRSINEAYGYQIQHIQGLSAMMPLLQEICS
How it was run: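 Cell line: HepG2 double-stable for hCAR and CYP2B6-2.2kb reporter. Agonist: CITCO, 50 nM final. Compounds: 15 concentrations, 24 h, 37 C. Detection: ONE-Glo luminescence.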

[19] = molecular target: Nuclear receptor subfamily 1 group I member 3 (Homo sapiens) (UniProt Q14994); assay: qHTS assay to identify small molecule agonists of the constitutive androstane receptor (CAR) signaling pathway (AID 1224839); further: nearly all actives have a fitted effect of over 15% in size; further: potency means the concentration at half of the fitted maximal effect;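 on activation: HepG2 cells stably carrying human CAR and a CYP2B6 luciferase reporter; series mostly up to about 92 µM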
How it was run: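 Using human hepatoma HepG2 cells engineered with hCAR and a CYP2B6-2.2kb reporter, 15-concentration compound series were incubated 24 h alongside PK11195 at 0.75 uM final, with luminescence quantified afterwards.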

[20] = qHTS assay to identify small molecule antagonists of the estrogen related receptor signaling pathway with the pleiotropic PPARgamma coactivator (PGC) from Tox21 10K library (AID 1224841; call rule not given here; further: actives are mostly falling curves and most rising ones were filed inactive; nearly all actives have a fitted effect of over 50% in size; further: potency means the concentration at half of the fitted maximal effect)
How it was run: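 qHTS antagonist format: PGC/ERR cells, 2k/well, compound in DMSO by pin transfer after 6 h attachment, 18 h treatment at 37 C, One-Glo luminescence read at 30 min.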

Measured: Potency

CCCCCCCCCC
inactive: [1] | [2] | [3] | [4] | [5] | [6] | [7] | [8] | [9] | [10] | [11] | [12]

Cc1cnc(C(=O)NCCc2ccc(S(=O)(=O)NC(=O)NC3CCCCC3)cc2)cn1
inactive: [2] | [3] | [13] | [14] | [15] | [4] | [5] | [6] | [7] | [8] | [9] | [12]

CCCCCCCCCCCCOCCO
inactive: [2] | [3] | [16] | [4] | [6] | [17] | [18] | [19] | [7] | [8] | [10] | [12]
active: [5] 25.2 µM and 30.9 µM

COc1ccc(Cl)cc1C(=O)NCCc1ccc(S(=O)(=O)NC(=O)NC2CCCCC2)cc1
inactive: [2] | [3] | [16] | [13] | [14] | [15] | [4] | [6] | [18] | [19] | [7] | [8] | [9] | [10] | [12]

OCCOCCOCCO
inactive: [2] | [3] | [4] | [5] | [6] | [17] | [18] | [7] | [20] | [8] | [10] | [11] | [12]

O=C(O)c1ccc2c(c1)C(=O)OC2=O
inactive: [2] | [3] | [16] | [13] | [4] | [5] | [6] | [17] | [7] | [8] | [9] | [10] | [11] | [12]

C[C@H]1C[C@H]2[C@@H]3CCC4=CC(=O)C=C[C@]4(C)[C@@]3(F)[C@@H](O)C[C@]2(C)[C@@]1(O)C(=O)CO
inactive: [1] | [2] | [3] | [4] | [6] | [18] | [19] | [7] | [9] | [10] | [12]

CCCCCC/C(C=O)=C\c1ccccc1
inactive: [2] | [3] | [16] | [13] | [4] | [6] | [17] | [18] | [7] | [8] | [10] | [11] | [12]

CCCCCCCCCCCCCCCO
inactive: [2] | [3] | [16] | [13] | [4] | [5] | [6] | [7] | [8] | [9] | [10] | [12]
69.1 µM (active) and inactive: [20]

CCCCC(CC)COC(=O)C(C#N)=C(c1ccccc1)c1ccccc1 (stereo not drawn)
active: [16] 30.6 µM
inactive: [2] | [3] | [13] | [4] | [5] | [6] | [17] | [7] | [20] | [8] | [9] | [10] | [11] | [12]

COc1cc(Cc2cnc(N)nc2N)cc(OC)c1OC
inactive: [2] | [3] | [16] | [13] | [14] | [15] | [4] | [5] | [6] | [7] | [8] | [10] | [12]

OCCOCCN1CCN(C2=Nc3ccccc3Sc3ccccc32)CC1
inactive: [2] | [3] | [16] | [13] | [4] | [6] | [17] | [7] | [8] | [9] | [10] | [11] | [12]

CC(C)(C)[C@@H](O)[C@@H](Cc1ccc(Cl)cc1)n1cncn1
inactive: [2] | [3] | [16] | [13] | [4] | [5] | [6] | [17] | [7] | [8] | [9] | [10] | [11] | [12]

ON=C1CCCCC1
inactive: [2] | [3] | [16] | [13] | [4] | [5] | [6] | [17] | [18] | [7] | [20] | [8] | [10] | [12]

Oc1cccc2ccccc12
inactive: [1] | [2] | [3] | [4] | [6] | [17] | [18] | [7] | [8] | [9] | [11] | [12]
active: [19] 62.8 µM and 61.1 µM | [10] 103 µM

C#C[C@]1(O)CC[C@H]2[C@@H]3CCC4=CC(=O)CC[C@@H]4[C@H]3CC[C@@]21C
inactive: [2] | [3] | [13] | [4] | [5] | [6] | [19] | [7] | [8] | [12]
active: [16] 27.3 µM and 11.9 µM | [10] 28.4 µM and 19.6 µM

CSCCC=O
inactive: [2] | [3] | [16] | [13] | [4] | [5] | [6] | [17] | [18] | [7] | [20] | [9] | [10] | [11] | [12]

Nc1cc([N+](=O)[O-])ccc1O
active: [4] 48.6 µM and 30.5 µM | [6] 48.6 µM
inactive and 9.72 µM (active): [1]
inactive: [2] | [3] | [5] | [18] | [20] | [8] | [9] | [11] | [12]
